A short description of test [1]: qHTS assay to identify small molecule antagonists of the estrogen related receptor (ERR) signaling pathway from Tox21 library - cell viability counter screen (AID 1224834). Also: nearly all actives have a fitted effect of over 30% in size. The method in brief:
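Fluorescence from CellTiter-Fluor gives the viability read-out, taken 30 min after reagent addition. Before that, ERR cells seeded 6 h earlier were incubated with compounds for 17.5 h at 37 C.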

The target of test [2] is Luciferin 4-monooxygenase (Photinus pyralis) (UniProt P08659). Nature of the test: qHTS assay to identify small molecule inhibitors of firefly luciferase (AID 1224835). Also: nearly all actives have a fitted effect of over 25% in size. Also: potency is read from the fitted curve at half-maximal effect. The method in brief: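 Quantitative HTS format; KM concentrations of both substrates. Purified P. pyralis FLuc activity quantified from luminescence images.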
Luciferin 4-monooxygenase (Photinus pyralis), sequence (P08659 whole entry, looked up): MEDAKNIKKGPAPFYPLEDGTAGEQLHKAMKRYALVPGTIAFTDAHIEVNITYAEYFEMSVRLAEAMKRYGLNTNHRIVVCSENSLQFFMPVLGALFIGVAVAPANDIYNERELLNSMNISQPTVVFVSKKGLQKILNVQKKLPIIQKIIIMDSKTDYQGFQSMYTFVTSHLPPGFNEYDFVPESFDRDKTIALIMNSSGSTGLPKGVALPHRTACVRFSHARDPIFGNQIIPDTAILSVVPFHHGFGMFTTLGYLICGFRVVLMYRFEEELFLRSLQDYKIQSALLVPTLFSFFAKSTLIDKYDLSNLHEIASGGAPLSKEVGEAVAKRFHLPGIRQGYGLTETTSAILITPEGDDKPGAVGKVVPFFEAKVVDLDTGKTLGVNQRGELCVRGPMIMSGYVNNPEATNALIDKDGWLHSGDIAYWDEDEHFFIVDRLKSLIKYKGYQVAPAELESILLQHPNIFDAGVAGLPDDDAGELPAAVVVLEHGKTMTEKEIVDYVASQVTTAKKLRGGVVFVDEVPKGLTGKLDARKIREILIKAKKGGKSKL
Test [3] is described as follows: qHTS assay to identify small molecule agonists of the constitutive androstane receptor (CAR) signaling pathway - cell viability counter screen (AID 1224836). Also: nearly all actives have a fitted effect of over 45% in size. The method in brief: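 HepG2 cells stably carrying hCAR and a CYP2B6-2.2kb reporter; 15-concentration compounds plus PK11195 (final 0.75 uM), 23 hr at 37 C/5% CO2. Viability read by CellTiter-Fluor fluorescence.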

Test [4] concerns the target Nuclear receptor subfamily 1 group I member 3 (Homo sapiens) (UniProt Q14994). The test can be described thus: qHTS assay to identify small molecule agonists of the constitutive androstane receptor (CAR) signaling pathway (AID 1224839). Also: nearly all actives have a fitted effect of over 15% in size. Also: potency is read from the fitted curve at half-maximal effect. The method in brief:
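HepG2 cells stably co-transfected with hCAR and a CYP2B6-2.2kb luciferase reporter; compounds at 15 concentrations with 0.75 uM PK11195 present. After 24 hr at 37 C, luciferase read by ONE-Glo luminescence.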

The nature of test [5]: qHTS assay to identify small molecule antagonists of the estrogen related receptor signaling pathway with the pleiotropic PPARgamma coactivator (PGC) from Tox21 10K library - cell viability counter screen (AID 1224840; active = well fitted cell-killing curve with a large enough effect in the repeat runs, not every such curve was filed as active; also: nearly all actives have a fitted effect of over 40% in size). The method in brief:
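PGC/ERR cells, 2,000/well; 6 h pre-incubation 37 C/5% CO2; cpd in DMSO via pin tool; 17.5 h 37 C; CellTiter-Fluor, 30 min; fluorescence.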

In test [6] the target is Thyrotropin receptor (Homo sapiens) (UniProt P16473). The test can be described thus: qHTS assay to identify small molecule agonists of the thyroid stimulating hormone receptor (TSHR) signaling pathway (AID 1224843; calls by dose curve; also: nearly all actives have a fitted effect of over 45% in size). The method in brief:
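Cell line HEK293 with TSHR; density 800/well. Exposure 30 min RT. Readout HTRF cAMP (cAMP-d2/anti-cAMP-cryptate), 1 h RT before reading.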

Test [7] is described as follows: qHTS assay to identify small molecule agonists of the hypoxia (HIF-1) signaling pathway - cell viability counter screen (AID 1224844; calls by dose curve; also: nearly all actives have a fitted effect of over 50% in size). The method in brief: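 ME-180 HRE-bla cells, 2,000/well, 0.5% dialyzed FBS; 5 hr settle, 17 hr compound at 37C/5% CO2; CCF4-AM reporter read first, then CellTiter-Glo luminescence after 30 min RT.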
Test [8] in a line: qHTS assay to identify small molecule agonists of H2AX (AID 1224845; active = well fitted activation curve with a large enough effect in the signal ratio in the repeat runs, not every such curve was filed as active; the % refers to the signal ratio). The method in brief: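 Wild-type CHO-K1 cells plated overnight, then exposed 3 hr at 37C to compounds at 15 concentrations (0.76% DMSO). Lysed, then HTRF anti-pH2AX(S139)-cryptate/anti-H2AX-d2 detection after 24 hr at room temperature; emissions 665 and 620 nm.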
Test [9] is described as follows: qHTS assay to identify small molecule agonists of the hypoxia (HIF-1) signaling pathway (AID 1224846; active = well fitted activation curve with a large enough effect in the signal ratio in the repeat runs, not every such curve was filed as active; the % refers to the signal ratio). The method in brief:
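Cell line: CellSensor HRE-bla ME-180; 2,000 cells/well; 0.5% dialyzed FBS; 5 h preincubation; DMSO compound pin transfer; 17 h, 37C, 5% CO2; CCF4-AM added; bla FRET signal scored for activation.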

Test [10] in a line: qHTS assay to identify small molecule agonists of H2AX - cell viability counter screen (AID 1224847; calls by dose curve; also: top concentration of the series differs between compounds; nearly all actives have a fitted effect of over 30% in size). The method in brief:
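CHO-K1 cells plated overnight at 37C, then exposed 3 h at 37C to compounds at 15 concentrations (0.76% DMSO final). Viability by CellTiter-Glo luminescence after 30 min at room temperature.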

Test [11] in a line: A CellTox Green Cytotoxicity Assay to monitor cytotoxicity in HEK293 cells - 0 hour (AID 1224869). Also: nearly all actives have a fitted effect of over 50% in size. Also: potency is read from the fitted curve at half-maximal effect. The method in brief: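 Nonlytic real-time cytotoxicity: HEK293 + CellTox Green reagent plated, 5 h preincubation, pintool compound addition (23 nL in DMSO), 37 C for 40 h, fluorescence measured at successive time points.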
The nature of test [12]: qHTS assay to identify small molecule antagonists of the constitutive androstane receptor (CAR) signaling pathway - cell viability counter screen (AID 1224837). Also: nearly all actives have a fitted effect of over 45% in size. The method in brief: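 HepG2-CYP2B6-hCAR cells, 2500/well, 4 hr pre-incubation; compound titration, 15 conc.; CITCO 50 nM final; 23 hr, 37 C/5% CO2; CellTiter-Fluor, fluorescence intensity.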
Test [13] in a line: qHTS RealTime-Glo MT Cell Viability Assay in HepG2 cells - 24 hour (AID 1224867). Also: nearly all actives have a fitted effect of over 50% in size. The method in brief:
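Viability was tracked continuously by NanoLuc luminescence from prosubstrate reduced by living HepG2 cells, at successive time points over 40 h of compound exposure. Cells with reagent were preincubated 5 h at 37 °C before compound addition.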

Test [14] in a line: qHTS RealTime-Glo MT Cell Viability Assay in HEK293 cells - 32 hour (AID 1224868). Also: top concentration of the series differs between compounds; nearly all actives have a fitted effect of over 50% in size. The method in brief:
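Viability tracked continuously by luminescence as live cells reduce a prosubstrate for NanoLuc; HEK293 cells preincubated 5 h, compound-treated at 37 C, and read at 0, 8, 16, 24, 32 and 40 h.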

Test [15] deals with Nuclear receptor subfamily 1 group I member 3 (Homo sapiens) (UniProt Q14994). Nature of the test: qHTS assay to identify small molecule antagonists of the constitutive androstane receptor (CAR) signaling pathway (AID 1224838).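 Also: HepG2 cells stably expressing hCAR with CYP2B6 luciferase reporter stimulated by CITCO; nearly all actives have a fitted effect of over 40% in size.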 The method in brief:
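HepG2-CYP2B6-hCAR cells; 4 h pre-incubation; cpd (15 conc) + CITCO 50 nM final; 24 h, 37 C/5% CO2; ONE-Glo, luminescence.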

The nature of test [16]: qHTS RealTime-Glo MT Cell Viability Assay in HepG2 cells - 40 hour (AID 1224870). Also: nearly all actives have a fitted effect of over 50% in size. The method in brief:
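HepG2 cells mixed with RealTime-Glo MT reagents (NanoLuc plus cell-permeant prosubstrate) were seeded at 600 cells/well, incubated 5 h at 37 C/5% CO2, then pinned with compounds in DMSO; nonlytic luminescence tracked viability during 40 h treatment.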

Test [17] is described as follows: qHTS assay to identify small molecule agonists of the estrogen related receptor signaling pathway with the pleiotropic PPARgamma coactivator (PGC) from Tox21 10K library (AID 1224842). Also: nearly all actives have a fitted effect of over 15% in size. The method in brief: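 PGC/ERR reporter cells (NTP line) were seeded 2,000 per well, rested 6 h at 37 C/5% CO2, then pin-dosed with compounds in DMSO for 18 h at 37 C; luciferase read by One-Glo luminescence after 30 min at room temperature.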

Test [18] is described as follows: qHTS assay to identify small molecule agonists of the estrogen related receptor (ERR) signaling pathway from Tox21 library (AID 1224849; calls by dose curve; also: nearly all actives have a fitted effect of over 15% in size). The following applies: ERR reporter cell line, ONE-Glo luciferase, 18 h; at 92.4 µM (top of the series) unless noted. The method in brief:
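ERR cells, 6 h pre-incubation 37 C/5% CO2; cpd in DMSO pinned; 18 h 37 C; ONE-Glo added, 30 min RT; luminescence read. Agonist mode, qHTS.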

Test [19] can be described thus: qHTS assay to identify small molecule antagonists of the estrogen related receptor signaling pathway with the pleiotropic PPARgamma coactivator (PGC) from Tox21 10K library (AID 1224841; call rule not given here). The method in brief:
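PGC/ERR cell line, 2,000 cells/well; 6 h pre-incubation 37 C/5% CO2; compounds (DMSO) pinned in; 18 h, 37 C; One-Glo, 30 min RT; luminescence.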

The nature of test [20]: qHTS assay to identify small molecule antagonists of the estrogen related receptor (ERR) signaling pathway from Tox21 library (AID 1224848). Also: nearly all actives have a fitted effect of over 50% in size. The method in brief: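 Screening used an ERR reporter line supplied by NTP, exposed for 18 h at 37 C to library compounds delivered in DMSO. Signal was luciferase luminescence developed with ONE-Glo at room temperature for 30 min.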

Unmarked numbers belong to inactive results. Results filed as inconclusive are left out. Activity calls are given as the source filed them. Unless noted, calls follow the shape of the dose curve; as a rule, active = well fitted curve in the direction sought with a large enough effect in the repeat runs; inconclusive = weak or mixed curves; inactive = no such curve, though single readings can be large; an effect the other way counts as inactive or inconclusive.
% is scaled to controls: 0 for no effect and ±100 for the full control effect.

Thyrotropin receptor (Homo sapiens), sequence (P16473 whole entry, looked up): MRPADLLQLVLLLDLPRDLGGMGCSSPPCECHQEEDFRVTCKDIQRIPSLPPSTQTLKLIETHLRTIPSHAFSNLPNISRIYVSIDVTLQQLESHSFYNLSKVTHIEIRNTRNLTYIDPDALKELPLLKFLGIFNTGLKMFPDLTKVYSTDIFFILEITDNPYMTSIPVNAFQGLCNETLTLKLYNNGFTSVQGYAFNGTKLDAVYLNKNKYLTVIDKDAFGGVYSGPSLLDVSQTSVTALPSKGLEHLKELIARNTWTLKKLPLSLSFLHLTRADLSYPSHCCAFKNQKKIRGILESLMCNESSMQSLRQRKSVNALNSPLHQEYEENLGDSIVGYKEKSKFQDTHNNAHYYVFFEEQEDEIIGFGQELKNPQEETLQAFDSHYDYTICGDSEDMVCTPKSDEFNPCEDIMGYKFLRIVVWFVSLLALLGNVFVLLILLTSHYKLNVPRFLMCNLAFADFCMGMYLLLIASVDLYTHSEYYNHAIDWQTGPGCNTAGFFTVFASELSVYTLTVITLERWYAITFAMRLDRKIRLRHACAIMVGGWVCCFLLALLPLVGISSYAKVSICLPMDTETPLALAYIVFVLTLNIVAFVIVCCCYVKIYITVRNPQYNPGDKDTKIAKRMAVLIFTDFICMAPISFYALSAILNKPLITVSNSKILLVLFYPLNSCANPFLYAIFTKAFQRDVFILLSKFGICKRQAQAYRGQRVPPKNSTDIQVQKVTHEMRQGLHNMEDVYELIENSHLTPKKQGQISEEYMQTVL
Nuclear receptor subfamily 1 group I member 3 (Homo sapiens), sequence (Q14994 whole entry, looked up): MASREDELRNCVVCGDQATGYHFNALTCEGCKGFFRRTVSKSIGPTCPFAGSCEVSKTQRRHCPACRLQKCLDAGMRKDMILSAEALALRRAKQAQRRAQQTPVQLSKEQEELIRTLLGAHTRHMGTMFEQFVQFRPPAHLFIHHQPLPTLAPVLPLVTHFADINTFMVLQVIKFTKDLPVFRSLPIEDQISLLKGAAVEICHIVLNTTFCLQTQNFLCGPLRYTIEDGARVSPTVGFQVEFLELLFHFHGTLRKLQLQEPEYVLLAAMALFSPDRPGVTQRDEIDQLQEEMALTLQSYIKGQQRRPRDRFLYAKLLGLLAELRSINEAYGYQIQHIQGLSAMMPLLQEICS

`C[C@H](CN1CCCC1)C(=O)c1ccc(C(F)(F)F)cc1`: the Potency entry in [1], in [2], in test [3], in test [4], in test [5] and in test [6] was “inactive” throughout. Besides, the Potency result in test [7], in [8], in [10] and in [11] was “inactive” throughout. Also, the outcome in [9] was inactive.
In the case of `CCCCCCCCNC`, the Potency result in test [1], in test [3], in test [12], in test [4], in test [5] and in test [6] was “inactive” in each case. The Potency result in test [7], in [8], in [10], in test [14] and in test [11] was “inactive” in each case. In addition, the molecule was classed as inactive in test [9] and in test [13].
Take `CCCCCCCCCC(C)C=O` (centres undefined): the Potency entry in [1], in [3], in [12], in [15], in [4] and in test [5] was “inactive” in each case. Besides, the Potency entry in test [6], in test [7], in test [8], in test [10] and in test [14] was “inactive” in each case. The result in test [9] and in [13] was inactive. The Potency in [11] is 24.5 µM (active).
`CCOC(OCC)OCC`: the Potency entry in [1], in test [3], in [12], in test [15], in test [4] and in test [5] was “inactive” throughout. For the same molecule, the Potency result in [6], in [7], in test [8], in [14], in test [11] and in [16] was “inactive” in each case. The call in test [9] and in [13] was inactive.
For the molecule `O=C(O)c1ccncc1`, the Potency result in [1], in test [5], in test [17], in test [6], in test [7] and in [8] was “inactive” each time. The Potency result in test [10], in test [14], in test [11] and in test [16] was “inactive” throughout. Moreover, the Potency in test [2] was 73 µM (active). Moreover, the activity change, positive = activation in test [18] is -23.5%. The molecule was called inactive in [13].
For the molecule `Cc1nc(C)c(C)nc1C`, the Potency entry in test [1], in test [3], in test [12], in test [15], in test [4] and in [5] was “inactive” each time. Moreover, the Potency entry in [19], in test [17], in test [6], in test [8], in test [10] and in [20] was “inactive” each time. The Potency result in test [14] and in test [16] was “inactive” each time. Besides, the molecule was classed as inactive in [9] and in test [13]. Further, the activity change, positive = activation in [18] was -0.837%.
For the molecule `C=CC(O)CCCCC` (centres undefined), the Potency result in test [1], in test [3], in [12], in test [4], in test [5] and in [17] was “inactive” throughout. The Potency entry in [6], in [7], in [8], in [14], in [11] and in [16] was “inactive” in each case. For the same molecule, the molecule was classed as inactive in test [9] and in test [13]. Moreover, the activity change, positive = activation in test [18] was 1.36%.
On to `c1ccc(CCNc2nc(-c3ccccc3)cs2)cc1`, for which the Potency entry in test [1], in test [3], in [12], in [5], in test [6] and in [7] was “inactive” in each case. The Potency result in [8] and in test [14] was “inactive” throughout. Besides, the Potency in [4] is 7.5 µM (active). Also, the outcome in test [9] and in [13] was inactive.
On to `O=C(c1ccc(Cl)cc1)c1ccc(Cl)cc1`, for which the Potency result in test [1], in test [2], in test [3], in [15], in test [5] and in test [7] was “inactive” each time. Moreover, the Potency entry in [8], in test [14] and in [16] was “inactive” each time. Also, the outcome in test [9] and in [13] was inactive.

Source of the values: PubChem BioAssay (Tox21).
